One may read the AC50 as the concentration at which the activity in the assay is half-maximal.

Structures are written as SMILES. Activity calls are given as the source filed them. Rule for the calls: active = hit-call score of the fitted dose curve at least 0.9, where 1 is the maximum; inactive = score below 0.9.

The assay can be described thus: ATG_PPRE_CIS: Attagene CIS-FACTORIAL HepG2 Assay for human Peroxisome Proliferator-activated Response Element (PPRE) (AID 2282958). The note with it: HepG2 PPRE cis-element reporter, Attagene transcription factor profiling; actives raise or lower the signal. On the procedure:
ATG_CIS is a cell-based, multiplexed-readout assay that uses HepG2, a human liver cell line, with measurements taken at 24 hours after chemical dosing in a 24-well plate.ATG_PPRE_CIS is one of 52 assay component(s) measured or calculated from the ATG_CIS assay. It is designed to make measurements of mRNA induction, a form of inducible reporter, as detected with fluorescence intensity signals by Reverse transcription polymerase chain reaction (RT-PCR) and Capillary electrophoresis technology.Data from the assay component ATG_PPRE_CIS was analyzed into 1 assay endpoint. This assay endpoint, ATG_PPRE_CIS, was analyzed with bidirectional fitting relative to DMSO as the negative control and baseline of activity. Using a type of inducible reporter, measures of mRNA for gain or loss-of-signal activity can be used to understand the reporter gene at the transcription factor-level as they relate to the gene PPARA and PPARD and PPARG. Furthermore, this assay endpoint can be referred to as a primary readout, because this assay has produced multiple assay endpoints where this one serves a reporter gene function. To generalize the intended target to other relatable targets, this assay endpoint is annotated to the nuclear receptor intended target family, where the subfamily is non-steroidal.
Human liver HepG2 cells are transiently transfected with multiple reporter transcription units (MRTUs) in 6-well plates using FuGene 6 reagent (Roche; 3 ml FuGene/1 mg DNA). The MRTU constructs are regulated by a cis-regulating element (promoter). […] A major difference between the CIS and TRANS system is that in CIS activities of endogenous TFs are measured, whereas the TRANS assay evaluates changes in activities of exogenous, chimeric NR-Gal4 proteins. […] At the end of 24 hour incubation, total RNA was isolated using TriZol reagent (Invitrogen). The isolated RNA is then reverse-transcribed using oligo(dT) primer and Mo-MLV reverse transcriptase (Invitrogen) with DNAse I (Ambion) treatment for 30 min. The one-tenth of the produced cDNA was amplified by PCR using Taq DNA polymerase (Invitrogen) and two reporter sequence-specific primers. The PCR products were fluorescently labeled by primer extension with 6-arboxyfluorescein (6-FAM) 5'-labeled reporter sequence-specific primer (2 min at 95 C, 20 s at 68 C and 10 min at 72 C) and these products were digested with 5U of HpaI (New England Biolabs) for 2h at 37 C. The fragments were purified using Qiaquick PCR columns (Qiagen), analyzed on an ABI 3130xL genetic analyzer (Applied Biosystems) with peak positions identified by using a set of X-rhodamine (ROX)-labeled MapMarker1000 molecular weight standards (BioVentures). The raw capillary electrophoresis data was processed using Attagraph software (Attagene).
Regarding `O=C(O)c1ccc(C(=O)O)cc1`, the compound was called inactive.
As for `CC(C)=CCO`, the compound was classed as inactive.
Same read-out and setting: in the case of `CCCC(=O)OCCC(C)CCC=C(C)C` (stereo not given) it was “inactive”; in that of `CC(=O)C(C)=O`, “inactive”; in that of `C=C[Si](OCC)(OCC)OCC`, “inactive”.
The same measure, in the same setting: in the case of `FC1(F)C(F)(F)C(F)(F)C2(F)C(F)(C1(F)F)C(F)(F)C(F)(F)C1(F)C(F)(F)C(F)(F)C(F)(F)C(F)(F)C12F` (stereo not given) it was “inactive”.
As for `O=[N+]([O-])c1ccc(Nc2ccc(Nc3ccccc3)c(S(=O)(=O)O)c2)c([N+](=O)[O-])c1`, the concentration at half-maximal activity (AC50) was 49.2 µM (active).
On to `CO[Si](C)(OC)c1ccccc1`, for which the call was inactive.
On the same count and under the same terms, as for `CCCCC(CC)COCCC#N` (stereo not given), the entry is “inactive”; as for `CC1(C)C(=O)N(Br)C(=O)N1Cl`, “inactive”; as for `COc1nc(C)nc(N)n1`, “inactive”.
For `Clc1ccc2c(c1)C(N1CCNCC1)=Nc1ccccc1O2`, the result was inactive.
On the same count and under the same terms, in the case of `O=C1CCCCCCCCCCOCCCCO1` it was “inactive”.
The same measure, in the same setting: in the case of `NCCNCCN` it was “inactive”; in that of `CCOC(=O)c1ccccc1OC`, “inactive”; in that of `CC(CCO)CCCC(C)(C)O` (stereo not given), “inactive”.
Regarding `CC(C)CCCCCCCOC(=O)c1ccc(C(=O)OCCCCCCCC(C)C)c(C(=O)OCCCCCCCC(C)C)c1`, the result was inactive.
Same read-out and setting: as for `CCc1ccc(C=O)cc1`, the entry is “inactive”.
Take `CC(C)=CCCC(C)=CCCC(C)=CCO`: the compound was called inactive.
Same read-out and setting: in the case of `Cc1cccc(C)c1C` it was “inactive”; in that of `CCCCO`, “inactive”.
Consider `c1ccc2[nH]ccc2c1`, for which the compound was called inactive.
As for `CC(C)=CCC/C(C)=C/COC=O`, the call was inactive.
The same measure, in the same setting: in the case of `[Ca+2]` it was “inactive”; in that of `CC(C)(C)c1cc(CCC(=O)NN)cc(C(C)(C)C)c1O`, “inactive”; in that of `CC(C=O)Cc1ccc(C(C)C)cc1` (stereo not given), “inactive”.
Still for that read-out and setting: in the case of `O=C(O)CCCCC1CCSS1` (stereo not given) it was “inactive”; in that of `CCCCCOC(=O)CCC`, “inactive”; in that of `ClCCCl`, “inactive”.
Consider `O=c1oc(=O)c2cc3c(=O)oc(=O)c3cc12`, for which the result was inactive.
Same read-out and setting: in the case of `CCCC1CCC(=O)O1` (stereo not given) it was “inactive”; in that of `C#C[C@]1(O)CC[C@H]2[C@@H]3CCC4=Cc5oncc5C[C@]4(C)[C@H]3CC[C@@]21C`, “inactive”; in that of `CC(C)Oc1ccccc1O`, “inactive”.
On the same count and under the same terms, in the case of `C=C[C@@H](C)CCC=C(C)C` it was “inactive”; in that of `C[C@]12CC[C@H]3[C@@H](CCC4=CC(=O)CC[C@@]43C)[C@@H]1CC[C@@H]2C(=O)CO`, “inactive”.
On the same count and under the same terms, as for `C=C(C)C(=O)O`, the entry is “inactive”; as for `CCC(=O)OCCC(C)CCC=C(C)C` (stereo not given), “inactive”; as for `CCOc1ccccc1OCC`, “inactive”.
As for `CCCC(=O)C(C)=O`, the compound was classed as inactive.
For `CNC(=O)Oc1ccc2c(c1)[C@]1(C)CCN(C)[C@@H]1N2C`, the outcome was inactive.
